Some structures have more than one record in an assay (separate samples or runs), and their calls can disagree. The source made the active and inactive calls. The calls were made as follows: active = hit-call score of the fitted dose curve at least 0.9, where 1 is the maximum; inactive = score below 0.9.

Read-out in test [1]: Interleukin-1 alpha (IL1a), IL1A (gene 3552)
Kind of test: BSK_KF3CT_IL1a: BioMAP Diversity Plus: KF3CT Assay for Interleukin-1 alpha (IL1a) Biomarker Activity (AID 2283070). The conditions noted are these: primary human keratinocytes with fibroblasts; actives raise or lower the signal. Summed up: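 Human keratinocyte plus foreskin fibroblast primary co-culture, sampled 24 h after chemical dosing. IL-1a measured by ELISA; responses fitted bidirectionally against DMSO baseline (negative control), so gain or loss of signal both count.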

Read-out in test [2]: TIMP metallopeptidase inhibitor 2 (TIMP2), TIMP2 (gene 7077)
Description: BSK_KF3CT_TIMP2: BioMAP Diversity Plus: KF3CT Assay for TIMP metallopeptidase inhibitor 2 (TIMP2) Biomarker Activity (AID 2283071). The conditions noted are these: primary human keratinocytes with fibroblasts; actives raise or lower the signal. Summed up: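 Cells: human keratinocytes co-cultured with foreskin fibroblasts. Treat with chemical, 24 h. Measure TIMP-2 by ELISA; fit curves bidirectionally vs DMSO baseline.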

Read-out in test [3]: C-C motif chemokine 2 (Homo sapiens) (UniProt P13500)
Kind of test: BSK_KF3CT_MCP1: BioMAP Diversity Plus: KF3CT Assay for Monocyte Chemoattractant Protein 1 (MCP1/CCL2) Biomarker Activity (AID 2283073). The conditions noted are these: primary human keratinocytes with fibroblasts; actives raise or lower the signal. Summed up: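 ELISA read-out of MCP-1, 24 h post-dose, in primary human skin keratinocytes co-cultured with fibroblasts. Parallel SRB staining monitors cytotoxicity; changes fitted both directions relative to DMSO.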

Read-out in test [4]: Matrix Metallopeptidase 9 (MMP9), MMP9 (gene 4318)
Description: BSK_KF3CT_MMP9: BioMAP Diversity Plus: KF3CT Assay for Matrix Metallopeptidase 9 (MMP9) Biomarker Activity (AID 2283074). The conditions noted are these: primary human keratinocytes with fibroblasts; actives raise or lower the signal. Summed up: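 Keratinocyte plus foreskin fibroblast human primary skin co-culture was dosed with chemical and MMP-9 was quantified by ELISA 24 h later. Bidirectional curve fitting used DMSO as negative control and activity baseline.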

Read-out in test [5]: CD40, CD40 (gene 958)
Description: BSK_LPS_CD40: BioMAP Diversity Plus: LPS Assay for CD40 Biomarker Activity (AID 2283076). The settings on record: primary human HUVEC with PBMC; actives raise or lower the signal. Summed up: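 In the LPS system of human endothelial cells with peripheral blood mononuclear cells, CD40 levels were read by ELISA 24 h post-treatment. Signal changes in either direction were fitted against the DMSO baseline, with parallel SRB protein staining.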

Read-out in test [6]: Interleukin-8 (IL8), CXCL8 (gene 3576)
Kind of test: BSK_LPS_IL8: BioMAP Diversity Plus: LPS Assay for Interleukin-8 (IL8) Biomarker Activity (AID 2283078). The settings on record: primary human HUVEC with PBMC; actives raise or lower the signal. Summed up:
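ELISA read-out of IL-8 after 24 h chemical treatment of LPS-activated endothelial/PBMC human primary co-cultures. Changes either up or down relative to DMSO; overt cytotoxicity checked by sulforhodamine B staining in parallel wells.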

Test [7] can be described thus: BSK_LPS_SRB: Viability Assessment in the BioMAP Diversity Plus: LPS Assay (AID 2283079).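 Also: total protein by sulforhodamine B absorbance as a cytotoxicity measure; measured one day after compound addition.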 The conditions noted are these: primary human HUVEC with PBMC. Summed up: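 SRB viability endpoint: cells fixed with 10% TCA, stained with 0.1% SRB, read at 560 nm, 24 h post-dose. HUVEC/PBMC co-culture; signal change in either direction scored relative to DMSO.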
Read-out in test [8]: Monocyte Chemoattractant Protein-1 (MCP1), CCL2 (gene 6347)
Kind of test: BSK_LPS_MCP1: BioMAP Diversity Plus: LPS Assay for Monocyte Chemoattractant Protein-1 (MCP1) Biomarker Activity (AID 2283081). The conditions noted are these: primary human HUVEC with PBMC; actives raise or lower the signal. Summed up: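 Secreted MCP-1 read by ELISA at 24 h post-dosing in an LPS-activated co-culture of endothelial cells with peripheral blood mononuclear cells. Fits run in both directions, DMSO as baseline; parallel SRB staining tracks overt cytotoxicity.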

Test [9] is described as follows: BSK_LPS_PGE2: BioMAP Diversity Plus: LPS Assay for Prostaglandin E2 (PGE2) Biomarker Activity (AID 2283082). The settings on record: primary human HUVEC with PBMC; actives raise or lower the signal. Summed up: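 LPS-activated HUVEC/PBMC co-culture; cmpd dosed, 24 h; PGE2 by ELISA; bidirectional fit vs DMSO; SRB (0.1%, TCA-fixed, 560 nm) in parallel plates for overt cytotox.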

Read-out in test [10]: Macrophage colony-stimulating factor (MCSF), CSF1 (gene 1435)
Description: BSK_LPS_MCSF: BioMAP Diversity Plus: LPS Assay for Macrophage colony-stimulating factor (MCSF) Biomarker Activity (AID 2283083). The settings on record: primary human HUVEC with PBMC; actives raise or lower the signal. Summed up:
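Bidirectional fitting against DMSO was applied to M-CSF levels read by ELISA at 24 h post-dose. The system pairs human umbilical vein endothelium with peripheral blood mononuclear cells; parallel SRB staining tracked cytotoxicity.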

Read-out in test [11]: Tissue Factor, F3 (gene 2152)
Description: BSK_LPS_TissueFactor: BioMAP Diversity Plus: LPS Assay for Tissue Factor Biomarker Activity (AID 2283084). The settings on record: primary human HUVEC with PBMC; actives raise or lower the signal. Summed up: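 Compound was added to an endothelial cell/PBMC co-culture, and after 24 h tissue factor (CD142) was read by ELISA. Gain or loss of signal was fitted against a DMSO baseline, and parallel SRB staining (560 nm) tracked overt cytotoxicity.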

Read-out in test [12]: Tumor necrosis factor (Homo sapiens) (UniProt P01375)
Kind of test: BSK_LPS_TNFa: BioMAP Diversity Plus: LPS Assay for Tumour Necrosis Factor alpha (TNFa) Biomarker Activity (AID 2283085).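 As to AC50: TNFa protein level quantified by ELISA in the co-culture.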 The settings on record: primary human HUVEC with PBMC; actives raise or lower the signal. Summed up:
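Read-out is ELISA of TNFa in primary human endothelial cell–PBMC co-cultures at 24 h after compound. Activity in either direction was fitted against DMSO.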

Read-out in test [13]: Vascular cell adhesion molecule 1 (VCAM1), VCAM1 (gene 7412)
Kind of test: BSK_LPS_VCAM1: BioMAP Diversity Plus: LPS Assay for Vascular cell adhesion molecule 1 (VCAM1) Biomarker Activity (AID 2283086). The settings on record: primary human HUVEC with PBMC; actives raise or lower the signal. Summed up:
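HUVEC + PBMC co-culture, LPS system; compound 24 h; VCAM-1 by ELISA; bidirectional fit vs DMSO control; parallel SRB (0.1%, TCA-fixed, 560 nm) for cytotoxicity.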

Read-out in another test: CD38, CD38 (gene 952)
Kind of test: BSK_SAg_CD38: BioMAP Diversity Plus: SAg Assay for CD38 Biomarker Activity (AID 2283087). The settings on record: primary human HUVEC with PBMC; actives raise or lower the signal. Summed up:
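Human HUVEC plus PBMC co-culture stimulated with superantigen; CD38 measured by ELISA 24 h after chemical dosing. Fluorescence read-out, bidirectional fit against DMSO; cytotoxicity tracked in parallel by SRB and Alamar Blue.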

Read-out in test [14]: CD40, CD40 (gene 958)
Kind of test: BSK_SAg_CD40: BioMAP Diversity Plus: SAg Assay for CD40 Biomarker Activity (AID 2283088). The conditions noted are these: primary human HUVEC with PBMC; actives raise or lower the signal. Summed up: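 CD40 is measured by fluorescence ELISA in an endothelial/PBMC primary human co-culture at 24 h post-dose. Fitting is bidirectional, DMSO baseline. Parallel SRB staining (560 nm) flags cytotoxicity.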

Read-out in a further test: CD69, CD69 (gene 969)
Description: BSK_SAg_CD69: BioMAP Diversity Plus: SAg Assay for CD69 Biomarker Activity (AID 2283089).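 As to AC50: cell surface CD69 protein quantified by ELISA with fluorescence detection.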 The settings on record: primary human HUVEC with PBMC; actives raise or lower the signal. Summed up: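 ELISA, fluorescence read-out: CD69 on human umbilical vein endothelial cell + PBMC co-culture, 24 h post-dosing. Gain or loss of signal fitted bidirectionally against DMSO baseline.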

Read-out in test [15]: E-selectin (Homo sapiens) (UniProt P16581)
Description: BSK_LPS_Eselectin: BioMAP Diversity Plus: LPS Assay for Eselectin Biomarker Activity (AID 2283077). The settings on record: primary human HUVEC with PBMC; actives raise or lower the signal. Summed up:
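E-selectin ELISA on LPS-stimulated endothelial cell/PBMC co-cultures, read 24 h post-treatment; gains and losses fitted against DMSO. Parallel SRB staining (0.1% SRB after 10% TCA fixation, 560 nm) flags overt cytotoxicity.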

Sequence of Tumor necrosis factor (Homo sapiens) (P01375 whole entry, looked up): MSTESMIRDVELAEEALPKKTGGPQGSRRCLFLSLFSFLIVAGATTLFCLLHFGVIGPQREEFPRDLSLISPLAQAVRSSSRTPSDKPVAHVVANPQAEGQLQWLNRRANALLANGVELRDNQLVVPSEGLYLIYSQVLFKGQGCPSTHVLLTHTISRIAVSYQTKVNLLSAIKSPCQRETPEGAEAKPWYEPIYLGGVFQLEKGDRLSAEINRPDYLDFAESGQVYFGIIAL
Sequence of E-selectin (Homo sapiens) (P16581 whole entry, looked up): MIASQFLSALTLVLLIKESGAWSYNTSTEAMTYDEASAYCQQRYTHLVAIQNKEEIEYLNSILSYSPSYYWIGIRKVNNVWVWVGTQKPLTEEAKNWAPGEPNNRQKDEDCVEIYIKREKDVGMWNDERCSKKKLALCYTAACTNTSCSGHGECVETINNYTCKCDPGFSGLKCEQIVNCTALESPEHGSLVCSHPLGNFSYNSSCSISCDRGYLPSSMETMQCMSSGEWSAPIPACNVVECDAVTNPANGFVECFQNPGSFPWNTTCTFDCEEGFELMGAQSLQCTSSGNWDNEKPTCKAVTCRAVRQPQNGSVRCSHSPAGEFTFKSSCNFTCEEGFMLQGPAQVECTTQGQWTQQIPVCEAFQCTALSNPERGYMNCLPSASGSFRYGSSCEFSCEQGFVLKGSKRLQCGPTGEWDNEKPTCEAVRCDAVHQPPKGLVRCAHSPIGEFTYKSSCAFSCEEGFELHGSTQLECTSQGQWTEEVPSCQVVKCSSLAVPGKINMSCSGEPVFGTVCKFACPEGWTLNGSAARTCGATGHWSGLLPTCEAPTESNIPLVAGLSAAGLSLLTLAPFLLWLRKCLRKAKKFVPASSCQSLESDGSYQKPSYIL

As a reminder, the AC50 is the concentration at which the activity in the assay is half-maximal. In the case of `c1ccc2c(c1)[nH]c1ccccc12`, the outcome was “inactive” in [1]; “inactive” in test [2]; “inactive” in test [3]; “inactive” in [4]; “inactive” with CD40, CD40 (gene 958) [5]; “inactive” in [6]. The result in test [7], in test [8], in test [9], in test [10], in test [11] and in test [12] was inactive. Besides, the outcome was “inactive” in test [13]; “inactive” with CD38, CD38 (gene 952); “inactive” with CD40, CD40 (gene 958) [14]; “inactive” with CD69, CD69 (gene 969). Besides, in test [6], the AC50 is 0.017 µM (active).

As to `Nc1cccc(N)n1`, the outcome in test [1] is “inactive”; in [2], “inactive”; in test [3], “inactive”; in test [4], “inactive”; with CD40, CD40 (gene 958) [5] it was “inactive”; in test [6] it was “inactive”. The outcome in [7], in test [9], in test [10], in test [11], in test [12] and in test [13] was inactive. Further, the outcome in the test with CD38, CD38 (gene 952) is “inactive”; with CD40, CD40 (gene 958) [14], “inactive”; in the test with CD69, CD69 (gene 969), “inactive”.

In the case of `Nc1nc(N)nc(-c2ccccc2)n1`, the outcome is “inactive” in [1]; “inactive” in [2]; “inactive” in test [3]; “inactive” in [4]; “inactive” with CD40, CD40 (gene 958) [5]; “inactive” in test [15]. For the same compound, the result in test [6], in [7], in [9], in test [10], in [11] and in test [12] was inactive. Also, the outcome was “inactive” in [13]; “inactive” with CD38, CD38 (gene 952); “inactive” with CD40, CD40 (gene 958) [14]; “inactive” in the test with CD69, CD69 (gene 969).

On to `CC/C=C\CCOC(=O)c1ccccc1O`, for which the AC50 in [1] was 30.2 µM (active); in test [2], 14.7 µM (active); in the test with CD40, CD40 (gene 958) [5], 36.2 µM (active); in [6], 33.5 µM (active); in test [7], 30.7 µM (active); in test [10] it was 33 µM (active). Also, the AC50 in [11] is 33 µM (active); in test [12], 31.5 µM (active); in test [13], 37.9 µM (active); in the test with CD38, CD38 (gene 952), 31 µM (active); in the test with CD40, CD40 (gene 958) [14], 33.6 µM (active); with CD69, CD69 (gene 969) it was 20 µM (active). The outcome in test [3], in test [4] and in test [9] was inactive.

The values above are taken from PubChem BioAssay (EPA / NIEHS).
